Data as given in PubChem BioAssay (Tox21).
Several values for one entry are separate records, joined by “and”; a condition that tells them apart may be missing. Equal entries are not always repeated. Records with an inconclusive call do not appear. Entries that show only a call come without a potency. Activity calls are given as the source filed them. Unless noted, calls come from the whole dose curve.

Experiments:
[1] = Nuclear factor erythroid 2-related factor 2/antioxidant responsive element (Nrf2/ARE) small molecule agonists: qHTS cell viability counter screen in human keratinocytes (AID 1919968; active = well fitted curve in the direction sought with a large enough effect in the repeat runs; an effect the other way counts as inactive or inconclusive; note: nearly all actives have a fitted effect of over 55% in size; note: potency is the fitted concentration of half-maximal effect)
In short: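 Cells of the KeratinoSens line were plated at 1,500 per well and left for 5 h before compound transfer from DMSO stocks. After a 23 h incubation (37 C, 5% CO2), CellTiter-Fluor was added. Signal was taken as fluorescence intensity 1 h later.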

[2] = Nuclear factor erythroid 2-related factor 2/antioxidant responsive element (Nrf2/ARE) small molecule agonists: luciferase reporter gene qHTS assay in human keratinocytes (AID 1919969); note: nearly all actives have a fitted effect of over 35% in size; note: potency is the fitted concentration of half-maximal effect
[3] = target: Gonadotropin-releasing hormone receptor (Homo sapiens) (UniProt P30968); experiment: Human gonadotropin-releasing hormone receptor (GnRHR) small molecule agonists, calcium flux assay in GnRHR-HEK293 cells (AID 1920063); note: nearly all actives have a fitted effect of over 35% in size
In short: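 Compounds dissolved in DMSO are pin-transferred onto dye-loaded GnRHR-HEK293 cells, which were seeded 18 h before at 37 C/5% CO2. Calcium signal is read as fluorescence intensity at 1 s intervals for 3 min.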

[4] = target: KiSS-1 receptor (Homo sapiens) (UniProt Q969F8); experiment: Human kisspeptin (KISS1R) small molecule agonists, calcium flux assay in KISS1R-HEK293 cells (AID 1920064; active = well fitted curve in the direction sought with a large enough effect in the repeat runs; an effect the other way counts as inactive or inconclusive)
In short: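 Cell line: HEK293, stable human KISS1R. Dye loading 1 h at 37 C after 18 h culture. Read: kinetic fluorescence, 480/540 nm, 3 min at 1 s intervals.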

[5] = G protein-coupled receptor (GPCR) small molecule agonists, calcium flux assay: HEK293 wild type cell line counter screen (AID 1920065)
In short: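 Tox21 10K compounds, 15 concentrations each in triplicate, pin-transferred in DMSO onto dye-loaded cells; kinetic read at 480/540 nm for 3 min, 1 s intervals.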

[6] = p53 small molecule agonists, cell-based qHTS assay with human liver microsomes (AID 1963577)
In short: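 Compounds act here after metabolic activation: human liver microsomes and NADPH, both at 0.5 mg/mL final, were co-added to p53RE-bla cells. Incubation ran 16 h at 37 C, followed by LiveBLAzer detection.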

[7] = p53 small molecule agonists, cell-based qHTS assay with rat liver microsomes (AID 1963578)
In short: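 Read-out is beta-lactamase reporter fluorescence (LiveBLAzer, 2 h, room temperature, dark) in p53RE-bla cells treated 16 h at 37 C with compound, rat liver microsomes and NADPH, both 0.5 mg/mL final.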

[8] = p53 small molecule agonists, cell-based qHTS assay with human liver microsomes: qHTS cell viability counter screen (AID 1963579); note: nearly all actives have a fitted effect of over 45% in size
In short: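 Cells carrying the p53 response-element beta-lactamase reporter are treated for 16 h at 37 C with test compounds in the presence of human liver microsomes and NADPH (both 0.5 mg/mL final); ATP-based CellTiter-Glo luminescence then reports viability.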

[9] = p53 small molecule agonists, cell-based qHTS assay with rat liver microsomes: qHTS cell viability counter screen (AID 1963580); note: nearly all actives have a fitted effect of over 45% in size
In short: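 Luminescent ATP readout (CellTiter-Glo, 30 min at room temperature) reports viability of p53RE-bla HCT-116 cells after 16 h at 37 C with test compounds under metabolic activation by rat liver microsomes and NADPH at 0.5 mg/mL final each.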

[10] = p53 small molecule agonists, cell-based qHTS assay: qHTS cell viability counter screen (AID 1963581); note: nearly all actives have a fitted effect of over 45% in size
In short: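 ATP content measured by luminescence in HCT-116 p53RE-bla cells treated 16 h at 37 C, same wells as the reporter screen.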

[11] = p53 small molecule agonists, cell-based qHTS assay (AID 1963582; active = well fitted activation curve with a large enough effect in the signal ratio in the repeat runs, not every such curve was filed as active; the % refers to the signal ratio)
In short: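 16 h compound exposure (37 C) of p53 response element–bla cells, preceded by 5 h recovery at 37 C/5% CO2; read-out via LiveBLAzer B/G FRET substrate, 2 h RT, fluorescence intensity.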

[12] = target: 5-hydroxytryptamine receptor 2A (Homo sapiens) (UniProt P28223); experiment: 5-hydroxytryptamine receptor 2A (HTR2A) small molecule antagonists, cell-based qHTS assay (AID 1963586); note: nearly all actives have a fitted effect of over 45% in size
In short: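 CHO cells stably expressing human HTR2A were plated for 18 h at 37 C, then loaded with calcium dye for 1 h. Compounds were preincubated 5 min at room temperature before DOI (4 nM solution) was added. Kinetic fluorescence was read for 3 min.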

[13] = target: 5-hydroxytryptamine receptor 2A (Homo sapiens) (UniProt P28223); experiment: 5-hydroxytryptamine receptor 2A (HTR2A) small molecule agonists, cell-based qHTS assay (AID 1963587); note: nearly all actives have a fitted effect of over 30% in size
In short: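 HTR2A-CHO cells, plated 18 h at 37 C/5% CO2, dye-loaded 1 h at 37 C; compounds in DMSO added by pin tool (agonist mode). Intracellular calcium flux read as kinetic fluorescence on FDSS over 2 min at 1 s intervals.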

[14] = target: Muscarinic acetylcholine receptor M1 (Homo sapiens) (UniProt P11229); experiment: Cholinergic receptor muscarinic 1 (CHRM1) small molecule antagonists, cell-based qHTS assay (AID 1963588); note: nearly all actives have a fitted effect of over 40% in size
In short: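 Compounds were tested at 15 concentrations in three independent runs. Dye-loaded CHRM1-CHO cells were exposed 5 min at room temperature before stimulation by acetylcholine added at 50nM. Intracellular calcium was read kinetically on FDSS for 3 min.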

[15] = target: Muscarinic acetylcholine receptor M1 (Homo sapiens) (UniProt P11229); experiment: Cholinergic receptor muscarinic 1 (CHRM1) small molecule agonists, cell-based qHTS assay (AID 1963589); note: nearly all actives have a fitted effect of over 35% in size
In short: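 Homogeneous fluorescence calcium flux, agonist mode. Human M1-expressing CHO cells; compound dosed at 15 concentrations, three independent runs; signal sampled every 1 sec.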

[16] = cAMP Responsive Elements (CRE) small molecule agonists, cell-based qHTS assay (AID 1963590)
In short: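 HEK 293T cells stably bearing CRE-bla were plated at 2,000 cells per well and rested 18 h. Compounds, positive controls or DMSO were added for 3 h at 37 C. LiveBLAzer B/G substrate was then loaded for 2 h at room temperature.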

[17] = cAMP Responsive Elements (CRE) small molecule antagonists, cell-based qHTS assay (AID 1963591; active = well fitted inhibition curve with a large enough effect in the signal ratio in the repeat runs, not every such curve was filed as active; the % refers to the signal ratio)
In short: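 First, CRE-bla HEK293T cells settled 18 h at 37 C. Next, compound and 0.25 uM final NKH477 were applied for 3 h. Last, LiveBLAzer B/G substrate was loaded for 2 h at room temperature.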

[18] = target: D(2) dopamine receptor (Homo sapiens) (UniProt P14416); experiment: Dopamine D2 receptor (DRD2) small molecule agonists, cell-based qHTS assay (AID 1963594); note: nearly all actives have a fitted effect of over 35% in size
In short: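 HEK293 cells stably expressing DRD2 were cultured 24 h at 37 C, then given Ro20-1724 (0.1 mM final) and compounds for 10 min at room temperature. NKH477 (200nM) was then added for 30 min. cAMP was read by HTRF.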

[19] = target: D(2) dopamine receptor (Homo sapiens) (UniProt P14416); experiment: Dopamine D2 receptor (DRD2) small molecule antagonists, cell-based qHTS assay (AID 1963595; active = well fitted inhibition curve with a large enough effect in the signal ratio in the repeat runs, with a control signal flat; the % refers to the signal ratio)
In short: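 Cells were plated and grown for 24 h at 37 °C. Ro20-1724 (0.1 mM final) went in first, then compound for 10 min. NKH477 (200 nM) with quinpirole (12 nM) followed for 30 min at RT, then HTRF detection reagents for 1 h.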

[20] = target: Beta-2 adrenergic receptor (Homo sapiens) (UniProt P07550); experiment: Adrenergic beta2 receptor (ADRB2) small molecule antagonists, cell-based qHTS assay (AID 1963592); note: series mostly up to about 92 µM; nearly all actives have a fitted effect of over 50% in size
In short: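 Assay format: CHO-ADRB2 cells, 18-20hr seeding at 37C/5% CO2, then compound plus 1nM isoproterenol agonist mix for 0.5hr RT. Homogeneous time-resolved fluorescence cAMP detection after 1hr, expressed as 665/615 nm ratio.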

Sequence of Beta-2 adrenergic receptor (Homo sapiens) (P07550 whole entry, looked up): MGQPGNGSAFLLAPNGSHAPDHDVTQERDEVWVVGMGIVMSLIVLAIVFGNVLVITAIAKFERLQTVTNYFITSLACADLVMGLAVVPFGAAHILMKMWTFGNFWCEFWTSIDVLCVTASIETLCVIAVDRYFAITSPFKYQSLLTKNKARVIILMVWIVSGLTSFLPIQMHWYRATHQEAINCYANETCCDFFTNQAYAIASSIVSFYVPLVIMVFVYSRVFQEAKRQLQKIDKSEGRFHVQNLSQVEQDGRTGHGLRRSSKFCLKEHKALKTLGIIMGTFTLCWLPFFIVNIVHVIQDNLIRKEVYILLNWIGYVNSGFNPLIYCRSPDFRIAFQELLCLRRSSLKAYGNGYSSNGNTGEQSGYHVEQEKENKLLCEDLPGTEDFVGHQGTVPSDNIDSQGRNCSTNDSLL
Sequence of D(2) dopamine receptor (Homo sapiens) (P14416 whole entry, looked up): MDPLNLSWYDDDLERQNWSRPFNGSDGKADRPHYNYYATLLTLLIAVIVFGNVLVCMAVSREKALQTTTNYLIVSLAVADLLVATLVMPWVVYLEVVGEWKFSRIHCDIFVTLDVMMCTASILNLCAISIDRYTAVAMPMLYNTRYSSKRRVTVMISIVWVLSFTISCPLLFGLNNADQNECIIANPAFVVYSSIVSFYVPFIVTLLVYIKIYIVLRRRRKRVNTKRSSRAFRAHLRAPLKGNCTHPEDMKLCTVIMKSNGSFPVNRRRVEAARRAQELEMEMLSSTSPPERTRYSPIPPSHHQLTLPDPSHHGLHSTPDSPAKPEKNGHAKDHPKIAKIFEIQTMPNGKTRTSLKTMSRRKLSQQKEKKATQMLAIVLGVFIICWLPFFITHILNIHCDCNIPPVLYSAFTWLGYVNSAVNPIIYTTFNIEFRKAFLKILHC
Sequence of 5-hydroxytryptamine receptor 2A (Homo sapiens) (P28223 whole entry, looked up): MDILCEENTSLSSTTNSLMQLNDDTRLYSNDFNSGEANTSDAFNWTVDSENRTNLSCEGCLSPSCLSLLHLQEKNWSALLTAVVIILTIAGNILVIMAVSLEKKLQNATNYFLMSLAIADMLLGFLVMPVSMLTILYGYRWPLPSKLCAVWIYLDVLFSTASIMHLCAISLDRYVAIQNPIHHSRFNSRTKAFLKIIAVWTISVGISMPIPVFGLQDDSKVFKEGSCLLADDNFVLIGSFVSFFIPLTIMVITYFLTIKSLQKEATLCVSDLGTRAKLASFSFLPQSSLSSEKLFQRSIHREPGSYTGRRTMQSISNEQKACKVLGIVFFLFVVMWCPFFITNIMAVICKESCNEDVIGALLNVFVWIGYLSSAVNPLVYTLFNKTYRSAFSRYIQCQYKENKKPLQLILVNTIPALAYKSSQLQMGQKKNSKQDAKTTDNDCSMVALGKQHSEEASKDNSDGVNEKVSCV
Sequence of Gonadotropin-releasing hormone receptor (Homo sapiens) (P30968 whole entry, looked up): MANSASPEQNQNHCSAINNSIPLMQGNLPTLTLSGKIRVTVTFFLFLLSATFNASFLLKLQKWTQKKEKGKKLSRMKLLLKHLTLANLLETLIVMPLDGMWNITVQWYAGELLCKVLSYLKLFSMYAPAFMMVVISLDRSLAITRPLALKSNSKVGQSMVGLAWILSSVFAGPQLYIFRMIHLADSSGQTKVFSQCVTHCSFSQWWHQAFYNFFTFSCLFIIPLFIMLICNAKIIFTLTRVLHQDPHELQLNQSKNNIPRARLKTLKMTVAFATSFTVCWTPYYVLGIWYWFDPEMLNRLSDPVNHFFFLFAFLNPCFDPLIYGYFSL
Sequence of KiSS-1 receptor (Homo sapiens) (Q969F8 whole entry, looked up): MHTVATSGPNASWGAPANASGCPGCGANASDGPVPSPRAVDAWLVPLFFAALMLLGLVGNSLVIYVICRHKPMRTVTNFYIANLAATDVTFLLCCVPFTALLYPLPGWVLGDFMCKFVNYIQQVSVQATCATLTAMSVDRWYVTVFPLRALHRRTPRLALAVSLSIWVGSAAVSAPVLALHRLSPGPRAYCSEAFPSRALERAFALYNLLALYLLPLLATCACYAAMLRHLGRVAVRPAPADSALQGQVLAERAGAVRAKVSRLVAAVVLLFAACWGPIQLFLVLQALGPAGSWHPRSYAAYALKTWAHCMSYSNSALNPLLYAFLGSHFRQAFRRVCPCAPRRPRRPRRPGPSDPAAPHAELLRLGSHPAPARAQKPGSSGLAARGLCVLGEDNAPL
Sequence of Muscarinic acetylcholine receptor M1 (Homo sapiens) (P11229 whole entry, looked up): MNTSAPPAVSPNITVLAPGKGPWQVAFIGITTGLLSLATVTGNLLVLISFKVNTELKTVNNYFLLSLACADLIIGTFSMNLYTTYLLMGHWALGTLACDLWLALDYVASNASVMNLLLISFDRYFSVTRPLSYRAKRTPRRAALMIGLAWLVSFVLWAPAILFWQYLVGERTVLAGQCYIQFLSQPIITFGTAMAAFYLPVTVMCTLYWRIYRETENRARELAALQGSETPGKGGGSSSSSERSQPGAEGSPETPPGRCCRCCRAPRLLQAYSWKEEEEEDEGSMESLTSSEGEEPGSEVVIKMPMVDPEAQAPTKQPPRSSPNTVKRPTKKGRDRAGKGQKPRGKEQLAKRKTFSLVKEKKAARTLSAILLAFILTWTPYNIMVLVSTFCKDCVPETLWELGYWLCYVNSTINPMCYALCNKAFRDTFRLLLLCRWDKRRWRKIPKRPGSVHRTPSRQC

Row | Compound | Potency [1] | Potency [2] | Potency [3] | Potency [4] | Potency [5] | Potency [6] | Potency [7] | Potency [8] | Potency [9] | Potency [10] | Potency [11] | Potency [12] | Potency [13] | Potency [14] | Potency [15] | Potency [16] | Potency [17] | Potency [18] | Potency [19] | Potency [20]
1 | CC(C)c1cccc(O)c1 | inactive | inactive | inactive | inactive | inactive | inactive | inactive | inactive | inactive | inactive | inactive | inactive | inactive | inactive | inactive | inactive | inactive | inactive | inactive | –
2 | CCc1ccc(Br)cc1 | inactive | inactive | inactive | inactive | inactive | inactive | inactive | inactive | inactive | inactive | inactive | inactive | inactive | inactive | inactive | inactive | – | inactive | inactive | inactive
3 | COc1cc(C)c(Cc2cnc(N)nc2N)cc1OC | inactive | inactive | inactive | inactive | inactive | inactive | inactive | inactive | inactive | inactive | inactive | inactive | inactive | inactive | inactive | inactive | – | inactive | inactive | –
4 | Nc1ccc(N=Nc2ccccc2)c(N)n1 | 30.8 µM (active) | 1.73 µM (active) and 2.73 µM (active) and 2.37 µM (active) | inactive | inactive | inactive | inactive | inactive | inactive | inactive | inactive | inactive | inactive | inactive | inactive | inactive | inactive | – | inactive | inactive | –
5 | O=C(OC(=O)c1ccccc1)c1ccccc1 | inactive | inactive | inactive | inactive | inactive | inactive | inactive | inactive | inactive | inactive | inactive | inactive | inactive | inactive | inactive | inactive | – | inactive | inactive | inactive
6 | CC(C)c1ccc(C=O)cc1 | inactive | inactive | inactive | inactive | inactive | inactive | inactive | inactive | inactive | inactive | inactive | inactive | inactive | inactive | inactive | inactive | inactive | inactive | inactive | –
7 | CC(C)CCCC(C)N (stereo not given) | inactive | inactive | inactive | inactive | inactive | inactive | inactive | inactive | inactive | inactive | inactive | inactive | inactive | inactive | inactive | inactive | – | – | – | inactive
8 | O=Cc1ccc(Cl)c(Cl)c1 | inactive | inactive | inactive | inactive | inactive | inactive | inactive | inactive | inactive | inactive | inactive | inactive | inactive | inactive | inactive | inactive | inactive | inactive | inactive | –
9 | CC(=O)Nc1ccc(C)cc1 | inactive | inactive | inactive | inactive | inactive | inactive | inactive | inactive | inactive | inactive | inactive | inactive | inactive | inactive | inactive | inactive | inactive | inactive | inactive | –
10 | CO[C@@H]1[C@@H](O[C@@H]2O[C@H](C)[C@@H](O[C@H]3C[C@@](C)(O)[C@@H](O)[C@H](C)O3)[C@H](N(C)C)[C@H]2O)[C@@H](CC=O)C[C@@H](C)[C@@H](O[C@@H]2CC[C@H](N(C)C)[C@@H](C)O2)/C=C/C=C/C[C@@H](C)OC(=O)C[C@H]1OC(C)=O | inactive | inactive | inactive | inactive | inactive | inactive | inactive | inactive | inactive | inactive | inactive | inactive | inactive | inactive | inactive | inactive | inactive | inactive | inactive | –
11 | O=C(C(=O)c1ccco1)c1ccco1 | inactive | inactive | inactive | inactive | inactive | inactive | inactive | inactive | inactive | inactive | inactive | inactive | inactive | inactive | inactive | inactive | – | inactive | – | inactive
12 | O=C1OC(=O)c2ccc3c4c(ccc1c24)C(=O)OC3=O | inactive | inactive | inactive | inactive | inactive | inactive | inactive | inactive | inactive | inactive | inactive | inactive | inactive | inactive | inactive | inactive | inactive | inactive | – | –
13 | CCC(C)(C)C1CCCCC1OC(C)=O (stereo not given) | inactive | inactive | inactive | inactive | inactive | inactive | inactive | inactive | inactive | inactive | inactive | inactive | inactive | inactive | inactive | inactive | – | inactive | inactive | inactive
14 | NC(=O)Nc1ccc(Cl)cc1 | inactive | inactive | inactive | inactive | inactive | inactive | inactive | inactive | inactive | inactive | inactive | inactive | inactive | inactive | inactive | inactive | – | inactive | inactive | inactive
